Counter-ions that a name gives are not always drawn. ± gives the standard deviation of the averaged measurements.
Columns and labels:
Experiment in all cases: growth (OD600 after 10 h); higher = more growth (less inhibition)
[1] = system: E. coli TESEC Alr+ wild-type control; settings: compound 0.1 mM; raw OD600 reference: median of DMSO wells 0.241, cell-free background 0.041
Description: (§1)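 TESEC Mtb Alr E. coli, or the Alr+ wild-type control, in 384-well plates with Prestwick library compounds at 0.1 mM and 1% DMSO, across arabinose induction levels of 1E3 to 1E7 nM. Growth is read as OD600 after 10 h at 37 °C in triplicate biological replicates.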

[2] = system: E. coli TESEC Mtb Alr; settings: compound 0.1 mM
Description: as §1

[3] = system: E. coli TESEC Mtb Asd; settings: compound 0.1 mM
Description: (§2)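 TESEC E. coli strains in which the native enzyme is deleted and replaced by arabinose-inducible Mtb Asd, DapB, CysH or TrpD, each grown in its selective medium. Strains were screened against the Prestwick library at 0.1 mM and 1% DMSO in 384-well format at low and high arabinose induction. Growth is read as OD600 after 10 h in triplicate.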

[4] = system: E. coli TESEC Mtb DapB; settings: compound 0.1 mM
Description: as §2

[5] = system: E. coli TESEC Alr+ wild-type control; settings: compound 0.1 mM; raw OD600 reference: median of DMSO wells 0.49, cell-free background 0.052
Description: (§3)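 TESEC Mtb Alr E. coli (ΔaraC ΔtolC ΔentC Δalr ΔdadX, arabinose-inducible Mtb Alr) or the Alr+ wild-type control strain, grown in defined M9-fructose medium without D-alanine in 96-well plates with Prestwick library compounds at 0.1 mM and 1% DMSO. Low Alr induction is 0.1 µM arabinose and high induction is 10 mM arabinose.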

[6] = system: E. coli TESEC Mtb Alr; settings: compound 0.1 mM; remark: listed apart in the source
Description: as §3

[7] = arabinose 1000 nM, raw OD600 reference: median of DMSO wells 0.294, cell-free background 0.041
[8] = arabinose 10000 nM, raw OD600 reference: median of DMSO wells 0.264, cell-free background 0.041
[9] = arabinose 100000 nM, raw OD600 reference: median of DMSO wells 0.201, cell-free background 0.041
[10] = arabinose 1000000 nM, raw OD600 reference: median of DMSO wells 0.193, cell-free background 0.041
[11] = arabinose 10000000 nM, raw OD600 reference: median of DMSO wells 0.146, cell-free background 0.041
[12] = arabinose induction (level): High, raw OD600 reference: median of DMSO wells 0.331, cell-free background 0.041
[13] = arabinose induction (level): Low, raw OD600 reference: median of DMSO wells 0.417, cell-free background 0.041
[14] = arabinose induction (level): High, raw OD600 reference: median of DMSO wells […], cell-free background 0.041
[15] = arabinose induction (level): Low, raw OD600 reference: median of DMSO wells 0.227, cell-free background 0.041
[16] = arabinose 100 nM, raw OD600 reference: median of DMSO wells 0.413, cell-free background 0.052
[17] = arabinose 10000000 nM, raw OD600 reference: median of DMSO wells […], cell-free background 0.052

SMILES	growth [1]	growth [2, 7]	growth [2, 8]	growth [2, 9]	growth [2, 10]	growth [2, 11]	growth [3, 12]	growth [3, 13]	growth [4, 14]	growth [4, 15]	growth [5]	growth [6, 16]	growth [6, 17]
N=C(N)c1ccc(OCCCCCOc2ccc(C(=N)N)cc2)cc1 [Pentamidine isethionate]	0.0725 ± 0.0026	0.0837 ± 0.0024	0.0536 ± 0.0012	0.0903 ± 0.001	0.0538 ± 0.0022	0.095 ± 0.001	0.0804 ± 0.013	0.0745 ± 0.01	0.224 ± 0.008	0.0531 ± 0.0065	0.194 ± 0.068	0.28 ± 0.16	0.0605 ± 0.0026
COC(=O)C1=C(C)NC(C)=C(C(=O)OC(C)C)C1c1cccc2nonc12 (configuration not stated) [Isradipine]	0.149 ± 0.0056	0.206 ± 0.0037	0.254 ± 0.015	0.164 ± 0.0057	0.0817 ± 0.0022	0.154 ± 0.0037	0.166 ± 0.018	0.259 ± 0.041	0.19 ± 0.019	0.21 ± 0.011	0.379 ± 0.0051	0.394 ± 0.01	0.167 ± 0.038
CCCN[C@H]1CCc2nc(N)sc2C1 [Pramipexole dihydrochloride]	0.237 ± 0.0095	0.289 ± 0.004	0.258 ± 0.0086	0.207 ± 0.015	0.191 ± 0.01	0.15 ± 0.0057	0.262 ± 0.068	0.334 ± 0.02	0.174 ± 0.013	0.209 ± 0.013	0.64 ± 0.0092	0.406 ± 0.013	0.363 ± 0.012
N=C(N)NCC1COC2(CCCCC2)O1 (configuration not stated) [Guanadrel sulfate]	0.241 ± 0.0075	0.296 ± 0.0091	0.258 ± 0.0067	0.204 ± 0.017	0.183 ± 0.0022	0.138 ± 0.0046	0.363 ± 0.079	0.368 ± 0.036	0.22 ± 0.023	0.227 ± 0.039	0.635 ± 0.012	0.406 ± 0.013	0.324 ± 0.012
CN(C)CCOc1ccc(/C(=C(/CCCl)c2ccccc2)c2ccccc2)cc1 [Toremifene]	0.0414 ± 0.0014	0.04087 ± 0.0004	0.04003 ± 0.00032	0.0409 ± 0.00036	0.04023 ± 0.00025	0.04073 ± 0.00021	0.0528 ± 0.00055	0.057 ± 0.0021	0.0495 ± 0.0014	0.0508 ± 0.001	0.0478 ± 0.00064	0.0666 ± 0.015	0.0577 ± 0.0032
CC(=O)OCC(=O)[C@@]1(O)CC[C@H]2[C@@H]3CCC4=CC(=O)C=C[C@]4(C)[C@@]3(F)[C@@H](O)C[C@@]21C [Isoflupredone acetate]	0.206 ± 0.028	0.266 ± 0.019	0.22 ± 0.0097	0.213 ± 0.015	0.128 ± 0.0061	0.13 ± 0.0065	0.348 ± 0.046	0.413 ± 0.056	0.21 ± 0.01	0.253 ± 0.038	0.422 ± 0.029	0.389 ± 0.0064	0.286 ± 0.01
CC(=O)OCC(=O)[C@@]1(O)CC[C@H]2[C@@H]3CCC4=CC(=O)CC[C@]4(C)[C@@]3(F)[C@@H](O)C[C@@]21C [Fludrocortisone acetate]	0.188 ± 0.0026	0.235 ± 0.021	0.255 ± 0.012	0.141 ± 0.0083	0.1074 ± 0.0007	0.128 ± 0.0027	0.249 ± 0.066	0.37 ± 0.092	0.188 ± 0.014	0.242 ± 0.039	0.459 ± 0.028	0.401 ± 0.0079	0.229 ± 0.02
Cc1cc(O)c(C(=O)N[C@@H](C(=O)N[C@@H]2C(=O)N3C(C(=O)O)=C(CSc4nnnn4C)CS[C@H]23)c2ccc(O)cc2)cn1 [Cefpiramide]	0.2668 ± 0.0012	0.3183 ± 0.00044	0.245 ± 0.0057	0.217 ± 0.015	0.208 ± 0.027	0.135 ± 0.0067	0.356 ± 0.063	0.375 ± 0.077	0.214 ± 0.007	0.239 ± 0.035	0.584 ± 0.046	0.419 ± 0.016	0.3403 ± 0.00045
CCn1cc(C(=O)O)c(=O)c2cc(F)c(N3CCNCC3)nc21 [Enoxacin]	0.0456 ± 0.0012	0.0427 ± 0.0002	0.03917 ± 0.00031	0.0439 ± 0.0015	0.0411 ± 0.0025	0.0452 ± 0.0001	0.0919 ± 0.024	0.0687 ± 0.0059	0.06527 ± 0.00061	0.061 ± 0.0086	0.05513 ± 0.00042	0.0588 ± 0.0019	0.05293 ± 0.00025
Clc1ccc(C(Cn2ccnc2)OCc2c(Cl)cccc2Cl)c(Cl)c1 (configuration not stated) [Isoconazole]	0.0482 ± 0.00036	0.0445 ± 0.0043	0.247 ± 0.037	0.0465 ± 0.0023	0.105 ± 0.12	0.0545 ± 0.0038	0.152 ± 0.079	0.0562 ± 0.006	0.0672 ± 0.015	0.0666 ± 0.02	0.0722 ± 0.023	0.0651 ± 0.02	0.104 ± 0.075
CC(C)(C)C(=O)OCOC(=O)[C@@H]1N2C(=O)[C@@H](NC(=O)[C@H](N)c3ccccc3)[C@H]2SC1(C)C [Pivampicillin]	0.26 ± 0.0055	0.351 ± 0.0076	0.285 ± 0.011	0.298 ± 0.011	0.207 ± 0.02	0.203 ± 0.0048	0.376 ± 0.075	0.396 ± 0.018	0.216 ± 0.058	0.24 ± 0.024	0.555 ± 0.11	0.4 ± 0.012	0.379 ± 0.028
COC(=O)Nc1nc2cc(C(=O)c3ccccc3)ccc2[nH]1 [Mebendazole]	0.202 ± 0.005	0.245 ± 0.021	0.269 ± 0.0042	0.189 ± 0.011	0.168 ± 0.0043	0.159 ± 0.0019	0.306 ± 0.021	0.398 ± 0.078	0.206 ± 0.017	0.273 ± 0.053	0.588 ± 0.031	0.413 ± 0.0078	0.342 ± 0.017
CCCCNc1ccc(C(=O)OCCOCCOCCOCCOCCOCCOCCOCCOCCOC)cc1 [Benzonatate]	0.241 ± 0.0078	0.279 ± 0.0063	0.252 ± 0.011	0.217 ± 0.0091	0.148 ± 0.006	0.157 ± 0.0052	0.245 ± 0.012	0.405 ± 0.0093	0.17 ± 0.017	0.206 ± 0.036	0.444 ± 0.033	0.407 ± 0.012	0.264 ± 0.12
C[C@@H](O)[C@H]1C(=O)N2C(C(=O)O)=C(SCCNC=N)C[C@H]12 [Imipenem]	0.216 ± 0.0037	0.282 ± 0.0094	0.269 ± 0.0053	0.202 ± 0.035	0.174 ± 0.0056	0.136 ± 0.0047	0.296 ± 0.1	0.37 ± 0.065	0.198 ± 0.012	0.231 ± 0.015	0.271 ± 0.022	0.165 ± 0.11	0.111 ± 0.011
